Experimental findings from the supplement of paper PMC11417369 are described below.

± gives the standard deviation of the averaged measurements. In all, about 25,000 sequences were measured (“ln(normalized median fluorescence intensity)”: median about 8.6, highest 2% from about 10 on). Only a selection was taken, and the highest values are over-represented in it overall.

This test has as its system PfAP2-EXP AP2 domain (GST-tagged). As to the kind of experiment: gcPBM binding intensity (ln(normalized median fluorescence intensity)); higher = stronger DNA binding. The method in brief: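 After 1 h on an Agilent 4 × 180k array of primer-extended double-stranded 36-bp intergenic genomic probes and negative controls, bound GST-tagged P. falciparum DNA-binding domains were detected with Alexa488 anti-GST antibody and scanned at 488 nm. The domains had been expressed in E. coli, and binding took place in 1× PBS with 1% milk, 0.2 mg/ml BSA, 0.5% salmon testes DNA and 0.03% Triton X-100. Binding intensity is the highest Masliner-normalised natural-log median intensity across replicate spots of either probe orientation.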
On to “TACATAAAATATATCACACATATAATATATATATAT [CACACA_site5834]”, for which the “gcPBM binding intensity (ln)” value is 9.54 ± 0.16.
For “TATGTATATTTTAATTGTACGTGTATGGTTGTAAAT [XGTACX_site8738]” the value was 8.79 ± 0.38.
For “CCTAAATAAATGGACACACACATATTTATATTTATA [CACACA_site6789]” the value was 8.46 ± 0.45; for “ATAATGTTTTATAATACACACATTATGTATATAAAT [CACACA_site4077]”, 8.36 ± 0.38; for “AAAAAAAATTAAAATAAAATATAAATATAAAATATA [GTGCAC_negctrl_site714]”, 8.23 ± 0.24.
Under “TACAGACATACATACACACATACATACAGACATACA [CACACA_site1941]” stands 8.66 ± 0.26; under “TCTGGATTGGATTACAAGAAAATAAAATATAAAATA [CACACA_negctrl_site122]”, 8.38 ± 0.4.
Regarding “CCTACAATTCGTAATACACACACATATATATATATA [CACACA_site9251]”, the “gcPBM binding intensity (ln)” value was found to be 10.2 ± 0.16.
For “TATGATTTTTATATATGTACGTATGGTGTTTTACAA [XGTACX_site6100]” the value was 8.8 ± 0.42; for “ATATCCTACTTCTAGTGTACATATATGGACTGATGA [XGTACX_site3683]”, 8.87 ± 0.35; for “ATTTTATTTTCATATGAACACACATATATATATTAT [CACACA_site8741]”, 9.15 ± 0.47.
For “ATATTTACCACTGTATGTACATATATAAAATATATC [XGTACX_site6373]” the value was 8.81 ± 0.18; for “TAATTAAAATCATATACACACCCATATATATATATA [CACACA_site8524]”, 10 ± 0.25.
Under “TAAAATTTTTTTGTTTGTACATATATATATATAATA [XGTACX_site5609]” stands 8.72 ± 0.52; under “ATATATATATATATATGTACACAGGACAATAATCCT [XGTACX_site6383]”, 10.2 ± 0.33; under “TATGTAACCTGTTTTACACACCCCCACCCCCCTCTT [CACACA_site319]”, 10.3 ± 0.17.
As to “ACATAATATACTATTGTGCACATATATATATATATA [GTGCAC_site9761]”, the “gcPBM binding intensity (ln)” value amounted to 10.1 ± 0.45.
For “TTATAAATGTAACGATGTACTTTTAAAAGTTTCCTT [XGTACX_site109]” the value was 8.36 ± 0.38; for “AAAAAAAAAATACATACACACACACCCACCCATATA [CACACA_site9187]”, 9.14 ± 0.54; for “AAAAAAGATAATTATGCACACACACCCACCCACCCA [CACACA_site8825]”, 9.57 ± 0.41.
For “ATAAATATGGAGCACACACACATAAACATACATATA [CACACA_site421]” the value was 8.84 ± 0.67; for “TAAAATTTACAACACTGTACTTGAATTTATCTTTAA [XGTACX_site241]”, 8.25 ± 0.37.
“ATATATATAAATATATGTACTAATATATACATATAT [XGTACX_site2289]”: the “gcPBM binding intensity (ln)” value amounted to 8.22 ± 0.092.
For “GATTTATATTTTAAAAGTACAAGTTAAAATAAAAGT [XGTACX_site7059]” the value was 8.74 ± 0.33.
Under “AAAAAAAAAAAATTCACACACATATAAAAAATTAAG [CACACA_site728]” stands 8.39 ± 0.45.
For “AAAATATTTATTTTTTGTACACATAAAAACGCACTT [XGTACX_site4132]”, the “gcPBM binding intensity (ln)” value is 8.62 ± 0.11.
Regarding “AGAAATGAAATATACACACATACATATATACATATA [CACACA_site4033]”, the “gcPBM binding intensity (ln)” value was found to be 8.49 ± 0.27.
Under “CATAAAATTGTGAAGTGTACATATTTTTAAATATAA [XGTACX_site8986]” stands 8.63 ± 0.28.
Under “TGGGTCTCTAACTGGTGTACTATTTACATATTATAC [XGTACX_site8593]” stands 8.75 ± 0.37; under “TAGATACATAAACACACACACACATACATATATACA [CACACA_site9139]”, 8.68 ± 0.6.
For “ATTTATATTTTATATACACACATGAACTTATATGGA [CACACA_site3167]” the value was 8.37 ± 0.41.
For “AGTATACTCGGACACACACACACATATATATATATA [CACACA_site5031]”, the “gcPBM binding intensity (ln)” value amounted to 10.3 ± 0.2.
For “GGGGACGCGGGTGGGGGTACTCACACTATGCAAAAT [XGTACX_site7745]” the value was 10.3 ± 0.4; for “TATTTATATTTATACACACACACAAAAAAAAAAAAA [CACACA_site6817]”, 8.36 ± 0.57.
For “TTATTATATTAAAATTGTACTTGCTTTCAATATGAT [XGTACX_site5305]” the value was 8.23 ± 0.35; for “AAATATATAAAATATACACACAGTAATATATATATA [CACACA_site1385]”, 9.52 ± 0.35; for “TCACACATATATTCATGTACATATTAATATTTCCAT [XGTACX_site5387]”, 8.85 ± 0.44.
Under “GTATTTTTAAATGACACACACATATATATATATATA [CACACA_site1662]” stands 10.2 ± 0.5.
Take “TTATTGTAAATATATGCATGTGCAAAATGAAAAAAA [TGCATGCA_site399]”: the “gcPBM binding intensity (ln)” value came to 9.07 ± 0.18.
For “AATATAATATAATGCACACATAAAAAAAAAAAAATC [CACACA_site1303]” the value was 8.7 ± 0.32; for “TTTATATTTAAATGCATGCACTTTCTATTTTTTTTT [GTGCAC_site9959]”, 10 ± 0.33; for “ATATATATATAGTGCACACATATAAAATATATATAA [CACACA_site2745]”, 9.9 ± 0.071.
Take “TACATATATGATAAAAGTACATATAAATATACATAA [XGTACX_site3804]”: the “gcPBM binding intensity (ln)” value came to 8.45 ± 0.33.
Turning to “AAAAAAAAAAAAAAGAGTACATTTATTTATATATCT [XGTACX_site2381]”, the “gcPBM binding intensity (ln)” value stood at 8.23 ± 0.19.
For “AAAATTAATAAATAAACACACATATTTATATTTATA [CACACA_site7266]” the value was 8.03 ± 0.41.
Under “AAGTATAACCTTTATAATAATGACATGACCGATTTT [CACACA_negctrl_site395]” stands 8.26 ± 0.34; under “CATACATACATACATACATGCATACATACATACATA [TGCATGCA_site218]”, 9.3 ± 0.26; under “AAAAAAAAAAAGAAGGGTACATATTATATATAATAT [XGTACX_site6204]”, 8.59 ± 0.48.
In the case of “TTGGTATAAAATTATAGTACATAAGGTAAATATAAA [XGTACX_site4698]”, the “gcPBM binding intensity (ln)” value came to 8.56 ± 0.33.
Under “TACATACAGAAACACACACACACATATATATATATA [CACACA_site2919]” stands 10 ± 0.28.
Under “AAAAAAAAAAAAGAAAAATATATATATAAATAAATA [GTGCAC_negctrl_site569]” stands 8.29 ± 0.67.
For “ATATATATATATATATGTACATACATACATAGAACT [XGTACX_site2214]” the value was 10.4 ± 0.3; for “ATTTTTTTATAAAATTTTTATATAATTTATTATAAA [GTGCAC_negctrl_site96]”, 8.16 ± 0.52; for “TATTGTATCCTTAATGCATGCACCAAATAAAAAAAG [TGCATGCA_site541]”, 10.21 ± 0.064.
Turning to “TACAAATATATATGCACACACATATATGTATATGTG [CACACA_site3075]”, the “gcPBM binding intensity (ln)” value was determined as 8.65 ± 0.26.
For “ATATAACACAAGGGCACACATATACCTTTCCTTTTT [CACACA_site412]” the value was 8.77 ± 0.36; for “GTTACATACATATACACACACATATATATATATATA [CACACA_site901]”, 9.99 ± 0.35; for “TATATAATTATAAGAACACACATATATATATATATA [CACACA_site2472]”, 10.2 ± 0.2.
As to “TATATAAACATATAAACATGCAATATATATATGTTA [TGCATGCA_site765]”, the “gcPBM binding intensity (ln)” value stood at 8.43 ± 0.2.
For “ACAGCTCTAGGACATGCATGTTATATAGAAAAAGAG [TGCATGCA_site703]” the value was 9.59 ± 0.32.
